Source: PubChem BioAssay AID1159580 (chemical genetic matrix, 2015)
Hit rate of the full screen: of about 5,500 compounds, about 2,000 (36%) were called active. About 18% were inconclusive and are not listed. No stated cut-off is given here; in the data, active means normalized growth mostly below about 0.91 (no sharp cut-off); inconclusive means no clear call, values can overlap the other calls; inactive means mostly above about 0.92. The list shows a part of the results.

Assay: chemical genetic growth profiling, strain panel (AID 1159580);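 further: tested at 20 µM; growth read once vehicle control cultures reached saturation at 30 °C; 1 = growth at the plate median or of vehicle wells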
Conditions: growth OD

Measured: normalized growth

CCOC(=O)C1CCN(C(=S)Nc2ccccc2C(F)(F)F)CC1
inactive: S. cerevisiae deletion strains, locus YAL013W, strain DEP1, stronger effect = lower value 1 | S. cerevisiae deletion strains, locus YBR229C, strain ROT2, stronger effect = lower value 1 | S. cerevisiae deletion strains, locus YCL061C, strain MRC1, stronger effect = lower value 1.02 | S. cerevisiae deletion strains, locus YDL101C, strain DUN1, stronger effect = lower value 1.01 | S. cerevisiae deletion strains, locus YDR150W, strain NUM1, stronger effect = lower value 0.994 | S. cerevisiae deletion strains, locus YEL061C, strain CIN8, stronger effect = lower value 0.998 | S. cerevisiae deletion strains, locus YGR078C, strain PAC10, stronger effect = lower value 1.01 | S. cerevisiae deletion strains, locus YHR030C, strain SLT2, stronger effect = lower value 0.99 | S. cerevisiae deletion strains, locus YHR087W, strain rtc3, stronger effect = lower value 1.02 | S. cerevisiae deletion strains, locus YJR043C, strain POL32, stronger effect = lower value 1 | S. cerevisiae deletion strains, locus YJR075W, strain HOC1, stronger effect = lower value 0.982 | S. cerevisiae deletion strains, locus YKL190W, strain CNB1, stronger effect = lower value 0.994 | S. cerevisiae deletion strains, locus YLR039C, strain RIC1, stronger effect = lower value 0.866 | S. cerevisiae deletion strains, locus YLR058C, strain SHM2 (second series), stronger effect = lower value 0.996 | S. cerevisiae deletion strains, locus YLR085C, strain ARP6, stronger effect = lower value 0.983 | S. cerevisiae deletion strains, locus YLR262C, strain YPT6, stronger effect = lower value 0.868 | S. cerevisiae deletion strains, locus YML094W, strain GIM5, stronger effect = lower value 1.08 | S. cerevisiae deletion strains, locus YMR219W, strain ESC1, stronger effect = lower value 1 | S. cerevisiae deletion strains, locus YMR263W, strain SAP30, stronger effect = lower value 1.01 | S. cerevisiae deletion strains, locus YMR307W, strain GAS1, stronger effect = lower value 0.913 | S. cerevisiae deletion strains, locus YNL153C, strain GIM3, stronger effect = lower value 1.01 | S. cerevisiae deletion strains, locus YNL298W, strain CLA4 (second series), stronger effect = lower value 0.973 | S. cerevisiae deletion strains, locus YNL322C, strain KRE1, stronger effect = lower value 1.01 | S. cerevisiae deletion strains, locus YNR030W, strain Alg12, stronger effect = lower value 0.978 | S. cerevisiae deletion strains, locus YOL006C, strain TOP1, stronger effect = lower value 1.04 | S. cerevisiae deletion strains, locus YPL055C, strain LGE1, stronger effect = lower value 1.03 | S. cerevisiae deletion strains, locus YPL241C, strain CIN2, stronger effect = lower value 1.01 | S. cerevisiae deletion strains, locus YPR135W, strain CTF4, stronger effect = lower value 0.982 | S. cerevisiae strains, strain wild type, stronger effect = lower value 1.01
